Screening data as filed in PubChem.
The list is not random: actives were taken first. Their share in the collection is about 19%.
HT1080NT lethal: kills 2HG-producing HT-1080-NT fibrosarcoma cells | 1.6% of 360,000 active | HT-1080-NT fibrosarcoma viability, CellTiter-Glo ATP luminescence, 48 h | Potency, µM (doses to about 46.1 µM), actives largely listed as cytotoxic | AID 686970;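 also: NT is the 2HG producing partner of a matched IDH1 knockdown line; nearly all actives have a fitted effect of over 55% in size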
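750 cells/well, RPMI + 5% FBS; 2 h settle, compound pin-transfer, 48 h at 37 degrees C. CellTiter-Glo 10 min RT, luminescence. Normalized to DMSO and media-only wells.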
KB-3-1 cytotox: KB-3-1 parental cell cytotoxicity. 1.4% of 400,000 active. KB-3-1 viability, CellTiter-Glo ATP luminescence, 72 h. Potency, µM (doses to about 46.1 µM), hits mostly cytotoxic; also: nearly all actives have a fitted effect of over 60% in size
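KB-3-1 parental drug-naive adenocarcinoma cells in DMEM/10% FBS, incubated 72 h at 37 C with pin-transferred compounds across a concentration series. Viability by CellTiter-Glo luminescence; concentration-response curves fitted after normalization.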
KB-V1 MDR tox: KB-V1 MDR subline cytotoxicity | AID 1347076 | 3.4% of 400,000 active | KB-V1 MDR cells viability, CellTiter-Glo, 72 h | Potency, µM (highest dose often 46.1 µM), most hits filed as cytotoxic; also: nearly all actives have a fitted effect of over 60% in size
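qHTS viability screen in drug-selected KB-V1 MDR cells: 72 h compound treatment at 37 degrees C, ATP luminescence end point.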
HT1080 IDH1KD tx: toxicity to HT-1080 IDH1 knockdown cells (counter line); HT-1080 IDH1 knockdown viability, ATP luminescence, 48 h; Potency, µM (doses to about 46.1 µM), most hits filed as cytotoxic; 2% of 360,000 active; AID 686971
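Using the IDH1-knockdown HT-1080 line run in the same batch and compound series as the NT line, viability after 48 h at 37 °C was determined by CellTiter-Glo luminescence and expressed as % activity.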
TDP1 cell CPT: DT40-hTDP1 cell growth loss with CPT; AID 686979; Potency, µM (highest dose often 46.2 µM), hits mostly inhibitors; 12% of 420,000 active; chicken DT40 Tdp1-/-;hTDP1 cells + 20 nM CPT, ATP luminescence, 48 h; also: nearly all actives have a fitted effect of over 55% in size
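Chicken DT40 Tdp1-/- cells complemented with human TDP1, 400 cells/well, exposed to compounds plus 20 nM camptothecin for at least 48 h at 37 C; viability read as ATP content by CellTiter-Glo luminescence.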
DT40 TDP1 no CPT: qHTS for Inhibitors of human tyrosyl-DNA phosphodiesterase 1 (TDP1): qHTS in cells in absence of CPT. DT40 Tdp1-/- hTDP1 cells, no CPT, ATP luminescence, 48 h. Potency, µM (top dose mostly 46.2 µM), most hits filed as inhibitors. 15% of 420,000 active. AID 686978, 2013; also: nearly all actives have a fitted effect of over 55% in size
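Stably hTDP1-transfected Tdp1-null chicken DT40 cells were treated with library compounds minus camptothecin and grown for at least 48 hr at 37 °C, after which cellular ATP was quantified by luminescence.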
Large screens that a line does not name were inactive. Calls follow the shape of the dose curve; as a rule, active = well fitted curve in the direction sought with a large enough effect; inconclusive = small, poorly fitted or top-dose-only effect, or another doubt; inactive = no such curve, though single readings can be large; an effect the other way counts as inactive or inconclusive.

Cc1sc2ncnc(SCC(=O)Nc3nc(-c4ccc(F)c(F)c4)cs3)c2c1C	DT40 TDP1 no CPT 20.6µM
Cn1c(=O)c(/C=C/c2ccc(F)cc2)nc2ccccc21	KB-3-1 cytotox inconclusive, KB-V1 MDR tox inconclusive, TDP1 cell CPT inconclusive, DT40 TDP1 no CPT 23µM
Cc1ccc(C)c(CN2C(=O)c3ccccc3Sc3ccc(C(=O)NCCCOC(C)C)cc32)c1	TDP1 cell CPT inconclusive, DT40 TDP1 no CPT 21µM (no result: HT1080NT lethal, KB-3-1 cytotox, KB-V1 MDR tox, HT1080 IDH1KD tx)
COc1ccc(C(=O)NNC(=O)c2cc3ccccc3cc2O)cc1	KB-3-1 cytotox inconclusive, KB-V1 MDR tox inconclusive, TDP1 cell CPT inconclusive, DT40 TDP1 no CPT 13µM
C/C(=N\Nc1cccc([N+](=O)[O-])c1)c1cc(F)ccc1O	KB-V1 MDR tox inconclusive, TDP1 cell CPT inconclusive, DT40 TDP1 no CPT 13µM
Cc1cccc(C(=O)N/N=C2\CS(=O)(=O)N(C)c3ccsc32)c1	HT1080NT lethal inconclusive, KB-3-1 cytotox inconclusive, HT1080 IDH1KD tx inconclusive, TDP1 cell CPT 21µM, DT40 TDP1 no CPT 13µM
COc1cccc(C(=O)c2ccccc2NC(C)=O)c1	KB-V1 MDR tox inconclusive, DT40 TDP1 no CPT inconclusive
CCOc1ccc(NCc2cccn2-c2nnc(N3CCC(C(=O)NCCc4ccc(OC)c(OC)c4)CC3)s2)cc1	TDP1 cell CPT inconclusive, DT40 TDP1 no CPT 10µM (no result: HT1080NT lethal, KB-3-1 cytotox, KB-V1 MDR tox, HT1080 IDH1KD tx)
O=S1(=O)N[C@@H](Cc2ccccc2)COc2cc(N3CCC[C@H]3CO)ccc21	TDP1 cell CPT inconclusive, DT40 TDP1 no CPT inconclusive
COc1ccccc1NC(=S)N1CCN(Cc2ccc3c(c2)OCO3)CC1	KB-V1 MDR tox inconclusive, DT40 TDP1 no CPT inconclusive
O=C(c1ccc(F)cc1)N1CCN2C(=O)c3ccccc3C12c1ccc(Cl)cc1 (stereo not drawn)	TDP1 cell CPT inconclusive, DT40 TDP1 no CPT inconclusive
O=C(c1ccco1)N1CCN(C2c3ccccc3-c3ccccc32)CC1	HT1080 IDH1KD tx inconclusive, TDP1 cell CPT inconclusive, DT40 TDP1 no CPT inconclusive
Cn1nnnc1SCC(=O)Nc1nc(-c2ccc(F)c(F)c2)cs1	TDP1 cell CPT inconclusive, DT40 TDP1 no CPT inconclusive
COc1ccc(OC)c(NC(=O)CN2CCC(C(=O)c3ccc(C)cc3)CC2)c1	KB-3-1 cytotox inconclusive, KB-V1 MDR tox 8.2µM, HT1080 IDH1KD tx inconclusive, TDP1 cell CPT 26µM, DT40 TDP1 no CPT 21µM
NC(=S)NN=Cc1nccc2ccccc12	HT1080NT lethal 4.1µM, KB-3-1 cytotox inconclusive, HT1080 IDH1KD tx inconclusive, TDP1 cell CPT 2.3µM, DT40 TDP1 no CPT 2.1µM
CC(C)(C)c1ccc(C(=O)CCCN2CCC(OC(c3ccccc3)c3ccccc3)CC2)cc1	TDP1 cell CPT 12µM, DT40 TDP1 no CPT 6µM (no result: HT1080NT lethal, KB-3-1 cytotox, KB-V1 MDR tox, HT1080 IDH1KD tx)
COc1cccc(C2c3cc4c(cc3OC(N3CCOCC3)C2C)OCO4)c1O (stereo not drawn)	HT1080NT lethal inconclusive, KB-3-1 cytotox inconclusive, KB-V1 MDR tox inconclusive, HT1080 IDH1KD tx inconclusive, DT40 TDP1 no CPT 8.2µM
O=C(Nc1ccccc1F)c1cnc(N2CCCCC2)c2ccccc12	TDP1 cell CPT 16µM, DT40 TDP1 no CPT 23µM (no result: HT1080NT lethal, HT1080 IDH1KD tx)
CCCCNC(=O)C1C(c2ccc(OC)cc2)=Nc2ccccc2N1C(=O)c1ccc2ncccc2c1 (stereo not drawn)	HT1080NT lethal inconclusive, HT1080 IDH1KD tx inconclusive, TDP1 cell CPT inconclusive, DT40 TDP1 no CPT inconclusive
CN(C)S(=O)(=O)c1ccc2c(c1)C(=O)c1cc(S(=O)(=O)N(C)C)ccc1CC2	none (no result: HT1080NT lethal, HT1080 IDH1KD tx, TDP1 cell CPT, DT40 TDP1 no CPT)
Cc1ccc(S(=O)(=O)N(C)C)cc1NC(=O)COC(=O)CCC1CCCCC1	none
O=C(COC(=O)CC1CC2CCC1C2)Nc1ccccc1[N+](=O)[O-] (stereo not drawn)	none
CC1(C(=O)Nc2ccc3c(c2)OCCO3)CCN1Cc1ccccc1OC(F)F (stereo not drawn)	KB-V1 MDR tox inconclusive, TDP1 cell CPT inconclusive, DT40 TDP1 no CPT inconclusive
COc1ccc(/C=C/C(=O)N2CCC(c3nc4ccccc4o3)CC2)cc1OC	TDP1 cell CPT inconclusive, DT40 TDP1 no CPT 16.4µM (no result: HT1080NT lethal, KB-3-1 cytotox, KB-V1 MDR tox, HT1080 IDH1KD tx)
O=C(c1cc(-c2ccccc2)nc2ccccc12)N1CCOCC1	none
CCN1C(N(C)CCc2c[nH]c3ccccc23)=N[C@@H](c2cccc(C(F)(F)F)c2)C(C(=O)OC)=C1C	KB-V1 MDR tox inconclusive, TDP1 cell CPT 9.2µM, DT40 TDP1 no CPT 23µM
COc1ccc2c(c1)OC[C@H]1[C@H]2N2C(=O)CN(Cc3ccc(F)cc3)C(=O)[C@@]2(C)[C@H]1c1ccccc1	KB-3-1 cytotox inconclusive, KB-V1 MDR tox inconclusive, TDP1 cell CPT inconclusive, DT40 TDP1 no CPT inconclusive
CCOC(=O)C1CCN(Cc2cc(Cl)c3ccccc3c2O)CC1	HT1080NT lethal inconclusive, HT1080 IDH1KD tx 25.9µM, TDP1 cell CPT 18.4µM, DT40 TDP1 no CPT inconclusive
Cc1c(NC(=O)c2nn3c(C(F)(F)F)cc(-c4ccccc4)nc3c2Br)c(=O)n(-c2ccccc2)n1C	KB-3-1 cytotox inconclusive, KB-V1 MDR tox inconclusive, DT40 TDP1 no CPT inconclusive
CC(/C=N/NC(=O)c1cc(-c2cccnc2)nc2c1c(C)nn2-c1ccccc1)=C\c1ccccc1	TDP1 cell CPT 18µM, DT40 TDP1 no CPT 13µM
O=C(O)C1Nc2ccc(C(F)(F)F)cc2C2OCCC12 (stereo not drawn)	none
CCOC(=O)c1c(CSc2ccc(C)cc2)n(C)c2cc(Br)c(O)c(CN(C)C)c12	HT1080NT lethal inconclusive, HT1080 IDH1KD tx inconclusive, TDP1 cell CPT inconclusive, DT40 TDP1 no CPT 8.2µM
